Compound activity as filed in PubChem.
NPR1 antag = human Npr1 receptor antagonism; HEK293 hNpr1 GloSensor cGMP, ANP-stimulated luminescence; 76,000 compounds, 1.6% hits; Potency, µM (titrated, usually from 46.3 µM), most hits filed as inhibitors; further: nearly all actives have a fitted effect of over 60% in size
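HEK293 cells stably expressing human Npr1 and cGMP GloSensor pGS-40F, loaded 2 h with 2% GloSensor reagent, given compound 30 min at room temperature. Luminescence read before and 20 min after 0.1 nM hNppA.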
GPT2 inhibitor = GPT2 alanine aminotransferase inhibition; Q8TD30; Recombinant GPT2, coupled pyruvate oxidase/HRP Amplex Red fluorescence; Potency, µM (series often up to 57.7 µM), hits mostly inhibitors; 100,000 compounds, 0.25% hits; AID 1671188; active means well fitted inhibition curve with a large enough effect; inconclusive means small, poorly fitted or top-dose-only effect; further: nearly all actives have a fitted effect of over 60% in size
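Fluorescence read-out: pyruvate from GPT2 turnover coupled to pyruvate oxidase, HRP and Amplex Red (0.2mM ThPP, 0.2U/mL PO and HRP, 50uM Amplex final). Substrates 250uM a-KG, 2mM L-alanine; enzyme 10ng/uL; 30 min RT.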
Npr1 antag conf = confirmation of human Npr1 natriuretic peptide receptor antagonists; shares compounds with NPR1 antag; HEK293 hNpr1 cGMP GloSensor luminescence, ANP-stimulated; Potency, µM (titrated, usually from 57.6 µM), most hits filed as inhibitors; 1,400 compounds, 76% hits; AID 1347044; further: nearly all actives have a fitted effect of over 70% in size
Npr2 selectivity = selectivity test of Npr1 antagonists against human Npr2 | shares compounds with NPR1 antag | HEK293 hNpr2 GloSensor cGMP luminescence, CNP-stimulated | Potency, µM (series often up to 57.6 µM), actives largely listed as inhibitors | 1,400 compounds, 67% hits; further: nearly all actives have a fitted effect of over 70% in size
FLuc counter = counter-screen for Npr1 antagonists: firefly luciferase inhibitors; shares compounds with NPR1 antag; purified FLuc enzyme, luminescence, Km substrate; Potency, µM (top dose mostly 57.6 µM), hits mostly inhibitors; 1,400 compounds, 0.7% hits; AID 1347047; active means well fitted inhibition curve with a large enough effect; inconclusive means small, poorly fitted or top-dose-only effect
Target sequence (P08659 whole entry, looked up): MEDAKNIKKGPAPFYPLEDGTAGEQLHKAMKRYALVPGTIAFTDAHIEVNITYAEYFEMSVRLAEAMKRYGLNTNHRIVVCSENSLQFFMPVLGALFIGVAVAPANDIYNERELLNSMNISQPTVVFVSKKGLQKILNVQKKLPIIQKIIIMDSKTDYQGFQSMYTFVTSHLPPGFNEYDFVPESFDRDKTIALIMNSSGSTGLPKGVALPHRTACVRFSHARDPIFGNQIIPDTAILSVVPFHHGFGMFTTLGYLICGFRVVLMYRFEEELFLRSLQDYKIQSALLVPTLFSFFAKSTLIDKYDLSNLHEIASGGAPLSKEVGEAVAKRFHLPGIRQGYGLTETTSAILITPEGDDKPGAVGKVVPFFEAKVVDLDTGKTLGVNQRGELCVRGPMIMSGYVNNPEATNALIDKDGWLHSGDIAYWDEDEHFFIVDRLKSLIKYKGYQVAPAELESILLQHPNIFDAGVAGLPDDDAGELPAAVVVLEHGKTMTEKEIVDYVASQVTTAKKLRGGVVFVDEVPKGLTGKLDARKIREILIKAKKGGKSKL
GloSensor cGMP = counter-screen for Npr1 antagonists: GloSensor control cell line; shares compounds with NPR1 antag; AID 1347051; HEK293 GloSensor cGMP, SNP-stimulated, luminescence; 1,400 compounds, 69% hits; Potency, µM (doses to about 57.6 µM), actives largely listed as inhibitors; further: nearly all actives have a fitted effect of over 70% in size
Hits are given with their value; - = inactive; ? = inconclusive; . = no result given; [ ] = remark or other dose. Shown is part of a subset that was picked to be rich in hits. Unless noted, the call rests on the fitted dose curve.

SMILES | NPR1 antag | GPT2 inhibitor | Npr1 antag conf | Npr2 selectivity | FLuc counter | GloSensor cGMP
COC(=O)c1cccc(C(=O)N2CCC(Cc3nc(-c4ccc(OC)cc4)no3)CC2)c1 | 6.31µM | - | 6.85µM | 8.62µM | - | 5.44µM
COc1cccc(-c2noc(CC3CCN(C(=O)c4ccc(C)cc4)CC3)n2)c1 | 3.55µM | - | 4.85µM | 5.44µM | - | 4.32µM
COc1ccc(-c2noc(-c3nc(-c4cc(OC)c(OC)c(OC)c4)no3)n2)cc1OC | - | - | . | . | . | .
COCCN(C)C[C@@H]1CN(C(=O)c2cc3ccccc3n(C)c2=O)C[C@@H]1CO | - | - | . | . | . | .
O=C(NCc1ccccc1)c1ccccc1OC1CN(Cc2ccncc2)C1 | - | - | . | . | . | .
N#Cc1cccc(-c2ccnc(N[C@H]3CO[C@H]4[C@@H]3OC[C@H]4OC(=O)Nc3ccc(Oc4ccccc4)cc3)n2)c1 | ? | - | ? | - | - | ?
CC(C)CNC(=O)N1C[C@@H]2CCCN3CCC[C@@H]([C@H]23)[C@H]1CCCC(=O)NCC1CC1 | - | - | . | . | . | .
COc1cccc(-c2ccc(CN3CCCC(NC(=O)Cc4ccccn4)C3)cc2)c1 (stereo not drawn) | . | - | . | . | . | .
CNC(=O)c1cc(-c2ccccc2O)cc2c1OCCN2Cc1cccnc1 | - | - | . | . | . | .
O=C(NCCc1ccccc1)c1ccc(N2CC3CC(C2)[C@H]2CCCC(=O)N2C3)nc1 (stereo partly drawn) | - | - | . | . | . | .
O=C(NCc1cccc(C(F)(F)F)c1)c1nc2sccn2c1-c1ccc(C(F)(F)F)cc1 | . | - | . | . | . | .
O=C(Nc1ccccc1)c1nc2c(o1)CCN(Cc1ccc(F)c(Cl)c1)CC2 | 4µM | - | . | . | . | .
Cc1ccccc1NC(=O)COc1ccc(-c2nnc3n2CCCC3)cc1 | - | - | . | . | . | .
O=C(c1ccc(Cl)cc1Cl)N1CCN(c2cc(-c3ccccc3)[nH]n2)CC1 | 10µM | - | 14µM | 19µM | - | 14µM
COCc1ccc(C(=O)N2CCC(c3[nH]ncc3-c3ccccc3)CC2)o1 | - | - | . | . | . | .
CCc1noc(-c2ccn3c(CNC(=O)c4ccccc4F)nnc3c2)n1 | - | - | . | . | . | .
COc1ccc(Cn2c(C3CCN(C(=O)c4ccc(F)c(F)c4)CC3)n[nH]c2=O)cc1 | - | - | . | . | . | .
CC[C@H]1CN(S(=O)(=O)c2ccc(OC)cc2)CC[C@H]1CC(=O)N1CCOCC1 | - | - | . | . | . | .
Cc1ccc(OCC(=O)NCC2CCCCC(=O)N2)cc1 (stereo not drawn) | - | - | . | . | . | .
O=C(c1cccs1)N1CC[C@H](c2nnc(-c3ccc(Cl)cc3)o2)C1 | - | ? | . | . | . | .
COc1ccccc1CCC(=O)N1CCN(C(=O)c2nnn3c2COC(c2ccccc2)C3)CC1 (stereo not drawn) | - | - | . | . | . | .
O=C(NCc1ccccc1F)c1ccc2c(c1)CN(Cc1ccncc1)CCO2 | 12.6µM | - | 17.2µM | 17.2µM | - | 10.9µM
O=C(NCCc1ccncc1)c1cccc2c1CCN2C(=O)Nc1ccc(F)cc1 | 3.5µM | - | . | . | . | .
O=C(c1ccc2c(c1)OCO2)N1CCC(Cc2nc(-c3cnccn3)no2)CC1 | - | - | . | . | . | .
COc1ccc(OC)c(NC(=O)N2CCCN(C)c3ccccc32)c1 | ? | - | ? | 12µM | - | -
SMILES | NPR1 antag | GPT2 inhibitor | Npr1 antag conf | Npr2 selectivity | FLuc counter | GloSensor cGMP
CN1C(=O)CCC2(CNC(=O)c3ccnn3C)CCC=C12 (stereo not drawn) | - | - | . | . | . | .
COc1ccc(C(=O)N2CCCN(C)c3ccccc32)c(OC)c1 | - | ? | . | . | . | .
COCC(=O)NC1CCN(c2ccnc3ccnn23)CC1 | . | - | . | . | . | .
Cc1cc(C(=O)Nc2ccc(C(O)[C@H]3COCC(=O)N3Cc3ccc(C(F)(F)F)cc3)cc2)n(C)n1 (stereo partly drawn) | - | - | . | . | . | .
O=C(Nc1cccc(F)c1)N1CCc2nnc(C3CC3)n2CC1 | - | - | . | . | . | .
Cc1c(NC(=O)c2ccco2)cccc1C(=O)N1CCC2(CCNCC2)CC1 | - | - | . | . | . | .
Cc1ccccc1C(=O)N1CCCN(c2cc(-c3ccc(F)cc3)[nH]n2)CC1 | - | - | . | . | . | .
Cc1ccc(C(=O)N2CCC(Cc3nc(-c4ccc(F)cc4)no3)CC2)cn1 | 1.1µM | - | 1.4µM | 1.9µM | - | 1.5µM
O=C(C[C@H]1NC(=O)c2ccccc2NC1=O)Nc1nc(-c2cccs2)cs1 | - | - | . | . | . | .
O=C(c1ccc2ncccc2c1)N1CCOC(c2ccc(Cl)c(Cl)c2)C1 (stereo not drawn) | ? | - | . | . | . | .
CC(C)c1ccc(C(=O)N2CCC(Cc3nc(-c4ccc(F)cc4)no3)CC2)cc1 | 1.4µM | - | 1.4µM | 1.7µM | - | 1.4µM
Cc1ccc(CN2C(=O)OC(c3cccc(NC(=O)Cc4ccccc4)c3)C2C(=O)NCC(C)C)cc1 (stereo not drawn) | - | - | . | . | . | .
O=C(COc1ccccc1)N1CCCN(c2cc(-c3ccc(Cl)cc3)[nH]n2)CC1 | - | ? | . | . | . | .
CCN(CC)C(=O)N1CC(Oc2ccc(-c3noc(COC)n3)cc2)C1 | 10µM | - | 9.7µM | 8.6µM | - | 6.9µM
Cn1cccc1CN1CCC2(CC1)COc1ccccc1C(=O)N2 | - | - | . | . | . | .
COc1ccc(C(=O)Nc2ccc(-c3noc([C@@H]4CCCN4Cc4ccccc4C)n3)cn2)cc1 | 10µM | - | 7.7µM | 12µM | - | 9.7µM
O=C(C1CCCN1C(=O)c1ccc(Cl)nc1)N1CCC(c2nc3ccncc3[nH]2)C1 (stereo not drawn) | . | - | . | . | . | .
Cc1cc(C)cc(-c2ccc(CN3CCCC3C(=O)N3CCN(Cc4ccccc4)CC3)cc2)c1 (stereo not drawn) | . | - | . | . | . | .
Cc1cc(NC(=O)Cc2c[nH]c3ncc(-c4ccccc4C)cc23)n(C)n1 | 16µM | - | 31µM | 28µM | - | 28µM
COc1ccc(CN2CCc3nc(C(=O)NCc4ccncc4)oc3CC2)cc1 | ? | - | . | . | . | .
O=C(NCc1ccccc1F)c1ccc2c(c1)CN(Cc1ccncc1F)CCO2 | . | - | . | . | . | .
COc1ccc(C2Cn3nnc(C(=O)N4CCN(C(=O)c5ccc(C)s5)CC4)c3CO2)cc1 (stereo not drawn) | ? | - | 24µM | 24µM | - | 24µM
Cc1ccc(N2CCN(C(=O)C3CCCN(c4cnn(Cc5ccccc5)c(=O)c4)C3)CC2)cc1 (stereo not drawn) | 10µM | - | 17µM | 19µM | - | 15µM
CCOc1ccc(C(C)NC(=O)C2CCCN(c3cnc4nccnc4c3)C2)cc1 (stereo not drawn) | - | - | . | . | . | .
CC1=NS(=O)(=O)N(Cc2ccccc2)C=C1C(=O)OCc1noc(CC2CCCCC2)n1 | ? | - | . | . | . | .
COCCOC1CN(C2CCN(Cc3ccc(F)c(F)c3)CC2)C12CCCCC2 (stereo not drawn) | - | - | . | . | . | .
Cc1ccccc1Oc1c(CCC(=O)NCC2CC2)c(C)nn1-c1ccc(F)cc1 | ? | - | ? | ? | - | ?
O=C(NCCOc1ccccc1)c1cnc2n1CCN(Cc1c[nH]c3ccccc13)CC2 | ? | - | 31µM | ? | - | 35µM
